# According to PubChem BioAssay (Tox21):
# Where “and” joins values, the source holds several entries; their conditions need not be identical. Equal entries are not always repeated. Values without a mark were called inactive. Entries that show only a call come without a potency. Calls of active or inactive are those of the source. Unless noted, the call rests on the fitted dose curve; in most records, active means well fitted curve in the direction sought with a large enough effect in the repeat runs; inconclusive means weak or mixed curves; inactive means no such curve, though single readings can be large; an effect the other way counts as inactive or inconclusive.
# Experiments:
# [1] = qHTS assay for small molecule disruptors of the mitochondrial membrane potential (AID 720635); further: potency means the concentration at half of the fitted maximal effect
# Summary of the method: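 Mitochondrial membrane potential tracked with Mito-MPS dye, red aggregates (ex 540/em 590 nm) against green monomers (ex 490/em 535 nm). Compound treatment 1 hr at 37C, dye 30 min in HepG2.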
# [2] = molecular target: Estrogen receptor (Homo sapiens) (UniProt P03372); assay: qHTS assay to identify small molecule antagonists of the estrogen receptor alpha (ER-alpha) signaling pathway (AID 743069; active means well fitted curve in the direction sought with a large enough effect in the signal ratio in the repeat runs, not every such curve was filed as active; inconclusive means weak or mixed curves, or effect the other way; inactive means no such curve, though single readings can be large or run the other way; the % refers to the signal ratio; further: potency means the concentration at half of the fitted maximal effect)
# Chain of Estrogen receptor (Homo sapiens) (P03372 whole entry, looked up): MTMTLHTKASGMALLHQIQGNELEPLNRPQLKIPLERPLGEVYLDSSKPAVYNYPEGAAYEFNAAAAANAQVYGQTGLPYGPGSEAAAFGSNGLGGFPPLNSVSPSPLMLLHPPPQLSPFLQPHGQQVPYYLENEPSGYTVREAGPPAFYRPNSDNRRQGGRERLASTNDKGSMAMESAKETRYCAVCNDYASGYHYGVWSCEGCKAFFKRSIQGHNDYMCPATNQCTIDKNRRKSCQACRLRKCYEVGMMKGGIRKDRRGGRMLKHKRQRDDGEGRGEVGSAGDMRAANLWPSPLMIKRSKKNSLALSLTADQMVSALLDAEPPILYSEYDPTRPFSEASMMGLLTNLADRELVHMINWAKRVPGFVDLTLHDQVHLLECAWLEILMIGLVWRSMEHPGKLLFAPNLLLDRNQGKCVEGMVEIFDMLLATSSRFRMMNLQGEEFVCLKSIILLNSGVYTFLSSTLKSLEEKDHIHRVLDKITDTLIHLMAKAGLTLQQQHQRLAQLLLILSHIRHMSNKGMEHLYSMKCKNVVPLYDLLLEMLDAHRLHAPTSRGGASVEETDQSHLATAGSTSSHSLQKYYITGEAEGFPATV
# Summary of the method: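 Compound effects are measured against 17beta-estradiol stimulation in HEK293 cells with a UAS-controlled beta-lactamase reporter for ER-alpha. Exposure lasts 18 hr at 37C; LiveBLAzer B/G FRET substrate follows for 2 hr at room temperature.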
# [3] = molecular target: Nuclear receptor subfamily 1 group I member 2 (Rattus norvegicus) (UniProt Q9R1A7); assay: Rat pregnane X receptor (rPXR) activation by small molecules, qHTS assay (AID 1346983); conditions: rPXR luciferase reporter cells, One-Glo luminescence, 24 h; max activation: active compounds read high; further: nearly all actives have a fitted effect of over 20% in size
# Chain of Nuclear receptor subfamily 1 group I member 2 (Rattus norvegicus) (Q9R1A7 whole entry, looked up): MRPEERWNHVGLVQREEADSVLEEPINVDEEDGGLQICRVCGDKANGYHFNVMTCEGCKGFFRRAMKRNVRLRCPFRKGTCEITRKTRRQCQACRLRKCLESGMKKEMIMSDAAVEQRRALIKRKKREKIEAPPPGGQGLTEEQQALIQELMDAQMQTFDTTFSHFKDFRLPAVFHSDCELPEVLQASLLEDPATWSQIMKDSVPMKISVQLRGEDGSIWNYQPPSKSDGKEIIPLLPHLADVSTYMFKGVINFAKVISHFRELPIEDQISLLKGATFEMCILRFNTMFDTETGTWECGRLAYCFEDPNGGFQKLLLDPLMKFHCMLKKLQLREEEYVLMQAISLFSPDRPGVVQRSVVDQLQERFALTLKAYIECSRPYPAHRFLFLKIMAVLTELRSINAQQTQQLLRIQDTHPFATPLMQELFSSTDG
# Summary of the method: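 Luminescent readout (One-Glo luciferase, 30 min room temperature) followed 24 hr compound treatment at 37 C of rPXR cells plated 2,000 per well and preincubated 5hr; qHTS format with compounds delivered in DMSO.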
# [4] = molecular target: Androgen receptor (Homo sapiens) (UniProt P10275); assay: qHTS assay to identify small molecule antagonists of the androgen receptor (AR) signaling pathway (AID 743035; active means well fitted inhibition curve with a large enough effect in the signal ratio in the repeat runs, not every such curve was filed as active; inconclusive means weak or mixed curves, or effect the other way; inactive means no such curve, though single readings can be large or run the other way; the % refers to the signal ratio; further: potency means the concentration at half of the fitted maximal effect)
# Chain of Androgen receptor (Homo sapiens) (P10275 whole entry, looked up): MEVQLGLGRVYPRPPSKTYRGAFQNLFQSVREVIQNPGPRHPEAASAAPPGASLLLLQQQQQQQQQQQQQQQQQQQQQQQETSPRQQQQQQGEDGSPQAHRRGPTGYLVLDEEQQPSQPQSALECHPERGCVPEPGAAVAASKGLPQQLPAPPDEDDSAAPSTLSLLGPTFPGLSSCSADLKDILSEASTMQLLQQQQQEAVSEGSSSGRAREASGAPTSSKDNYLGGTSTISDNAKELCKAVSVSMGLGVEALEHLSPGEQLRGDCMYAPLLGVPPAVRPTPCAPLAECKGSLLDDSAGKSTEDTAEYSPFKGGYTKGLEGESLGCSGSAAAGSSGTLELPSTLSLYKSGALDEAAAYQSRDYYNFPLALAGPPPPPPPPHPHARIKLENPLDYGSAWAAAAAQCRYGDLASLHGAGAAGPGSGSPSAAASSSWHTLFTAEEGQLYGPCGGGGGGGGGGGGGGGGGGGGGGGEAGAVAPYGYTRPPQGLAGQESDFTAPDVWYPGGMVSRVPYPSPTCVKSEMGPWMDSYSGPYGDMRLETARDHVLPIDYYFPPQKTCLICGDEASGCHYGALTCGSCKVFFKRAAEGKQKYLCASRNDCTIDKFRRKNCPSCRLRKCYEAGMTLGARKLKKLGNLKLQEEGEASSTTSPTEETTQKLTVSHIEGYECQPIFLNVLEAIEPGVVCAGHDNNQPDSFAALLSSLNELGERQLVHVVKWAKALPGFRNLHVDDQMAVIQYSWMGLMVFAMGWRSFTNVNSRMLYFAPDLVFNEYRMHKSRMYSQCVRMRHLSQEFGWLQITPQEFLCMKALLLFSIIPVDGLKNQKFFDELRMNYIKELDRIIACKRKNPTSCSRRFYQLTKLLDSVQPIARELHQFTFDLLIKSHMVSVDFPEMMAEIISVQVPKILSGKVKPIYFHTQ
# Summary of the method: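 HEK293 cells stably carrying UAS-beta-lactamase reporter, 2,000/well, given compounds plus R1881 agonist and incubated 16 h at 37C. LiveBLAzer B/G FRET substrate then added for 2 h at room temperature before fluorescence reading.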
# [5] = molecular target: Androgen receptor (Homo sapiens) (UniProt P10275); assay: qHTS assay to identify small molecule agonists of the androgen receptor (AR) signaling pathway using the MDA cell line (AID 743040; further: nearly all actives have a fitted effect of over 20% in size; further: potency means the concentration at half of the fitted maximal effect)
# Summary of the method: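 After a 5 h incubation at 37C and 0% CO2, MDA-kb2 reporter cells were dosed with compounds in DMSO and kept 16 h under the same conditions. Luciferase activity was then read as luminescence with ONE-Glo.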
# [6] = molecular target: Androgen receptor (Homo sapiens) (UniProt P10275); assay: qHTS assay to identify small molecule antagonists of the androgen receptor (AR) signaling pathway using the MDA cell line (AID 743042; further: nearly all actives have a fitted effect of over 55% in size; further: potency means the concentration at half of the fitted maximal effect)
# Summary of the method: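 Antagonist mode: compounds plus R1881 agonist added to MDA-kb2 AR-luc cells, incubated 16 h at 37C. Luciferase reporter luminescence quantified, with multiplexed CellTiter-Fluor readout for cell viability.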
# [7] = molecular target: Androgen receptor (Homo sapiens) (UniProt P10275); assay: qHTS assay to identify small molecule agonists of the androgen receptor (AR) signaling pathway (AID 743036; active means well fitted activation curve with a large enough effect in the signal ratio in the repeat runs, with a control signal flat, not every such curve was filed as active; inconclusive means weak or mixed curves, or effect the other way; inactive means no such curve, though single readings can be large or run the other way; the % refers to the signal ratio; further: potency means the concentration at half of the fitted maximal effect)
# Summary of the method: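 AR-UAS-bla HEK293 cells, plated 4 h before dosing, were treated with compound for 16 h at 37C. beta-Lactamase reporter read after 2 h with LiveBLAzer B/G FRET substrate at room temperature.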
# [8] = molecular target: Glucocorticoid receptor (Homo sapiens) (UniProt P04150); assay: qHTS assay to identify small molecule agonists of the glucocorticoid receptor (GR) signaling pathway (AID 720691; active means well fitted activation curve with a large enough effect in the signal ratio in the repeat runs, not every such curve was filed as active; inconclusive means weak or mixed curves, or effect the other way; inactive means no such curve, though single readings can be large or run the other way; the % refers to the signal ratio; further: potency means the concentration at half of the fitted maximal effect)
# Chain of Glucocorticoid receptor (Homo sapiens) (P04150 whole entry, looked up): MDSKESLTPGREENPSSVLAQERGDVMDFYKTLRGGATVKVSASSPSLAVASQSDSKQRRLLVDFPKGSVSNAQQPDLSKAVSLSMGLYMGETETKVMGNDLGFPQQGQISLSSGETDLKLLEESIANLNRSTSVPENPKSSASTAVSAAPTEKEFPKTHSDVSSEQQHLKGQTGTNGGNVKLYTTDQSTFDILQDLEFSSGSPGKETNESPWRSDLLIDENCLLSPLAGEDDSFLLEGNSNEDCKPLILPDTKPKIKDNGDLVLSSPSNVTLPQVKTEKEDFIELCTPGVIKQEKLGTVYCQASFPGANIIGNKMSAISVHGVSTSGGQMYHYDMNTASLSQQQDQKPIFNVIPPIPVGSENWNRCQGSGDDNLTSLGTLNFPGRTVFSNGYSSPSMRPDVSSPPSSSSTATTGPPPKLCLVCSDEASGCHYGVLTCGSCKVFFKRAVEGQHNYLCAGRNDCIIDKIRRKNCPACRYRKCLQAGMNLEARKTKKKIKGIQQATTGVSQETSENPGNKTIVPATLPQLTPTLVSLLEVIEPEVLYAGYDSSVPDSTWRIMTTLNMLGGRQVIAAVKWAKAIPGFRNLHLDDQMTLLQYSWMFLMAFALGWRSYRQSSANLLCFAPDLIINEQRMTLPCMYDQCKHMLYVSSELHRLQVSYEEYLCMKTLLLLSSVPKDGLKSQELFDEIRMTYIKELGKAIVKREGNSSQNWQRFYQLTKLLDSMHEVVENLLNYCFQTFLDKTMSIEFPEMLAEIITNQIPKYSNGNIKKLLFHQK
# Summary of the method: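 GR-bla HeLa cells carrying a GRE-driven beta-lactamase reporter, exposed to compounds for 18 h at 37 C. Reporter activation read as fluorescence after 2 h with LiveBLAzer B/G FRET substrate at room temperature.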
smiles,measurement,setting,value
c1csc(C2(N3CCCCC3)CCCCC2)c1,Potency,[1],inactive
same,Potency,[2],inactive
same,max activation,[3],-0.931%
Oc1cccc[c]1[Hg][Cl],Potency,[1],11.1 µM (active)
same,Potency,[4],6.74 µM (active)
same,Potency,[5],inactive
same,Potency,[6],4.22 µM (active)
same,max activation,[3],-19.4%
CCCCCc1cc(O)c2c(c1)OC(C)(C)[C@@H]1CCC(C)=C[C@@H]21,Potency,[1],3.76 µM (active)
same,Potency,[7],inactive
same,Potency,[5],inactive
same,Potency,[6],inactive
same,max activation,[3],-3.2%
C[C@]12CCC(=O)C=C1C=C[C@@H]1[C@@H]2CC[C@@]2(C)[C@H]1CC[C@@]2(O)CCC(=O)O,Potency,[1],inactive
same,Potency,[4],inactive
same,Potency,[7],3.62 µM (active)
same,Potency,[5],12.7 µM (active)
same,Potency,[6],inactive
[S]=[Sb](=[S])[S][Sb](=[S])=[S],Potency,[1],inactive
same,Potency,[2],inactive
O=C1Nc2ccc(Cl)cc2C(c2ccccc2Cl)=NC1O (stereo unspecified),Potency,[1],inactive
same,Potency,[8],inactive
same,Potency,[4],inactive
same,Potency,[7],inactive
same,Potency,[5],inactive
same,max activation,[3],-2.09%
[H+].[H+].[Hg+2].[O-]B([O-])[O-].[c-]1ccccc1,Potency,[1],13.9 µM (active)
same,max activation,[3],-22%
CC[N+](C)(CC)CCOC(=O)C(O)(c1ccccc1)c1ccccc1,Potency,[8],inactive
same,Potency,[2],inactive
COC(=O)[C@@H]1[C@H]2CC[C@@H](C[C@H]1OC(=O)c1ccccc1)N2C,Potency,[1],inactive
same,Potency,[4],inactive
same,Potency,[7],inactive
same,Potency,[5],inactive
same,Potency,[6],inactive
same,Potency,[2],inactive
CCCCNCC(O)c1ccc(O)cc1 (stereo unspecified),Potency,[1],inactive
same,Potency,[8],inactive
C[N+]1([O-])[C@@H]2CC(OC(=O)[C@H](CO)c3ccccc3)C[C@H]1[C@@H]1O[C@@H]12 (stereo partly specified),Potency,[4],inactive
same,Potency,[5],inactive
same,Potency,[6],inactive
same,Potency,[2],inactive
Cc1cccc(C(C)c2cnc[nH]2)c1C (stereo unspecified),Potency,[1],inactive
same,Potency,[8],inactive
same,max activation,[3],-0.62%
C=CC[C@]1(O)CC[C@H]2[C@@H]3CCC4=CCCC[C@@H]4[C@H]3CC[C@@]21C,Potency,[1],9.44 µM (active)
same,Potency,[8],inactive
same,max activation,[3],1.23%
C[C@H]1CC[C@]2(NC1)O[C@H]1C[C@H]3[C@@H]4CC[C@H]5C[C@@H](O[C@@H]6O[C@H](CO)[C@H](O[C@@H]7O[C@H](CO)[C@@H](O)[C@H](O[C@@H]8OC[C@@H](O)[C@H](O)[C@H]8O)[C@H]7O[C@@H]7O[C@H](CO)[C@@H](O)[C@H](O)[C@H]7O)[C@H](O)[C@H]6O)CC[C@]5(C)[C@H]4CC[C@]3(C)[C@H]1[C@@H]2C,Potency,[1],1.97 µM (active)
same,Potency,[5],inactive
same,Potency,[6],5.96 µM (active)
C=CCN(C1=NCCN1)c1c(Cl)cccc1Cl,Potency,[8],inactive
same,Potency,[2],inactive
CNC1(c2ccccc2Cl)CCCCC1=O (stereo unspecified),Potency,[8],inactive
same,max activation,[3],-2.7% and 3.43%
COC1=CC=C2[C@H]3Cc4ccc(OC)c5c4[C@@]2(CCN3C)[C@H]1O5,Potency,[8],inactive
same,Potency,[2],inactive
C[N+]1(C)[C@@H]2CC[C@H]1CC(OC(=O)c1c[nH]c3ccccc13)C2 (stereo partly specified),Potency,[1],inactive
same,Potency,[8],inactive
same,Potency,[4],inactive
same,Potency,[5],inactive
same,Potency,[6],inactive
same,Potency,[2],inactive
O[C@H]1[C@H]2[C@H](O)CCCN2C[C@H]1O,Potency,[1],inactive
same,Potency,[2],inactive
O=C1CCCCC1CN1CCCCC1 (stereo unspecified),Potency,[1],inactive
same,Potency,[8],inactive
same,Potency,[4],inactive
same,Potency,[7],inactive
same,Potency,[5],inactive
same,Potency,[6],inactive
same,Potency,[2],inactive
O=C(CCl)c1ccc(Oc2ccc(C(=O)CCl)cc2)cc1,Potency,[1],inactive
same,Potency,[2],inactive
C[C@@H](Cc1ccccc1)N(C)C,Potency,[1],inactive
same,Potency,[4],inactive
same,Potency,[7],inactive
same,Potency,[5],inactive
same,Potency,[6],inactive
Cc1nnc2n1-c1ccc(Cl)cc1C(c1ccccc1)=NC2,Potency,[2],21.3 µM [inconclusive] (active)
same,max activation,[3],-0.769%
C[C@]12CC[C@H]3[C@@H](CCC4=C(Cl)C(=O)CC[C@@]43C)[C@@H]1CC[C@@H]2O,Potency,[4],inactive
same,Potency,[7],0.003 µM (active)
same,Potency,[5],0.0019 µM (active)
same,Potency,[6],inactive
same,max activation,[3],-0.226%
CC(C)C[C@H](CN)CC(=O)O,Potency,[8],inactive
same,Potency,[2],inactive
O=C1CN(O)C(c2ccccc2)=c2cc(Cl)ccc2=N1,Potency,[8],inactive
same,Potency,[4],inactive
same,Potency,[7],inactive
same,Potency,[5],inactive
same,Potency,[6],inactive
CC[C@H]1[C@@H]2C[C@H]3[C@@H]4N(C)c5ccccc5[C@]45C[C@@H](C2[C@H]5O)N3[C@@H]1O (stereo partly specified),Potency,[8],inactive
same,Potency,[2],inactive
same,max activation,[3],0.0648%
CCC1(C)CC(=O)NC(=O)C1,Potency,[1],inactive
same,Potency,[8],inactive
same,Potency,[2],inactive
CC(=O)OC1CN2CCC1CC2 (stereo unspecified),Potency,[2],inactive
CC(Cc1ccccc1)NC=O (stereo unspecified),Potency,[1],inactive
CCNC(C)Cc1cccc(C(F)(F)F)c1 (stereo unspecified),Potency,[8],inactive
same,Potency,[2],inactive
same,max activation,[3],-1.05%
CCCC(=O)OC(C(Cl)(Cl)Cl)P(=O)(OC)OC (stereo unspecified),Potency,[8],inactive
same,Potency,[4],inactive
same,Potency,[7],inactive
same,Potency,[5],33.5 µM (active)
same,Potency,[6],inactive
c1cc2c(c(NC3=NCCN3)c1)CCCC2,Potency,[1],inactive
same,Potency,[4],inactive
same,Potency,[5],inactive
same,Potency,[6],inactive
C/C=C(\CC)C(=O)NC(N)=O,Potency,[1],inactive
same,Potency,[8],inactive
C=CCC1(C(C)CCC)C(=O)N=C(S)NC1=O (stereo unspecified),Potency,[8],inactive
same,Potency,[7],inactive
same,Potency,[5],inactive
same,Potency,[6],inactive
c1ccc(C2(N3CCCC3)CCCCC2)cc1,Potency,[8],inactive
CN[C@@]1(c2ccccc2Cl)CCCCC1=O,Potency,[2],inactive
C1CN(P2(N3CC3)=NP(N3CC3)(N3CC3)=NP(N3CC3)(N3CC3)=N2)CCO1 (stereo unspecified),Potency,[1],inactive
O=C1CN=C(c2ccccc2)c2cc(Cl)ccc2N1,Potency,[1],inactive
same,Potency,[8],inactive
same,Potency,[2],inactive
C[C@@H]1[C@H]2Cc3ccc(O)cc3[C@]1(C)CCN2C,Potency,[8],inactive
Cc1nnc2n1-c1ccc(Cl)cc1C(c1ccccc1Cl)=NC2,Potency,[1],inactive
CCNC1(c2cccs2)CCCCC1=O (stereo unspecified),Potency,[8],inactive
CCCSc1cc(OC)c(CCN)cc1OC,Potency,[8],inactive
same,Potency,[4],6.55 µM (active)
same,Potency,[5],inactive
same,Potency,[6],inactive
Oc1cc[c]([Hg][Cl])cc1,Potency,[1],11.9 µM (active)
same,Potency,[4],19 µM (active)
same,Potency,[5],inactive
same,Potency,[6],8.41 µM (active) and 5.96 µM (active)
CC(=O)[C@@]1(O)CC[C@H]2[C@@H]3CCC4=CC(=O)CC[C@]4(C)C3(F)[C@@H](O)C[C@@]21C (stereo partly specified),Potency,[1],inactive
same,Potency,[8],0.19 µM [inconclusive] (active)
O=C(O)CCCO,Potency,[1],inactive
same,Potency,[8],inactive
same,Potency,[4],inactive
same,Potency,[7],inactive
same,Potency,[5],inactive
same,Potency,[6],inactive
O=C1C[C@@H]2OCC=C3CN4CC[C@]56c7ccccc7N1[C@H]5[C@H]2[C@H]3C[C@H]46 (tested in a mixture with another compound),Potency,[1],inactive
O=C(NC(=O)c1c(F)cccc1F)Nc1ccc(Cl)c(Oc2ncc(C(F)(F)F)cc2Cl)c1,Potency,[1],2.98 µM (active)
Cc1cc(C)cc(C(=O)OC2C[C@H]3CC[C@@H](C2)N3C)c1 (stereo partly specified),Potency,[2],inactive
CN[C@]1(c2ccccc2Cl)CCCCC1=O,Potency,[1],inactive
same,Potency,[8],inactive
CCC/C=C/C=C/C(=O)O[C@H]1/C(=C/C(=O)OC)C[C@H]2C[C@H]([C@@H](C)O)OC(=O)C[C@H](O)C[C@@H]3C[C@H](OC(C)=O)C(C)(C)[C@](O)(C[C@@H]4C/C(=C/C(=O)OC)C[C@H](/C=C/C(C)(C)[C@]1(O)O2)O4)O3,Potency,[1],0.0038 µM (active)
CNC(C)Cc1ccccc1 (stereo unspecified),Potency,[1],inactive
C[C@@H]1[C@@H]2Cc3ccc(O)cc3[C@@]1(C)CCN2CC1CC1,Potency,[1],inactive
same,Potency,[8],inactive
same,Potency,[4],inactive
same,Potency,[7],inactive
same,Potency,[5],inactive
same,Potency,[6],inactive
N#CC(C#N)=Cc1cc(O)c(O)c(O)c1,Potency,[1],5.96 µM (active)
same,Potency,[8],inactive
same,Potency,[5],inactive
same,Potency,[6],inactive
c1ccc2c(c1)Sc1ccccc1N2C[C@@H]1CN2CCC1CC2,Potency,[1],inactive
same,Potency,[8],inactive
CN1C(=O)CC(=O)N(c2ccccc2)c2cc(Cl)ccc21,Potency,[1],inactive
same,Potency,[8],inactive
same,Potency,[2],inactive
COC(=O)[C@H]1[C@@H](OC(=O)c2ccccc2)C[C@@H]2CC[C@H]1N2C,Potency,[1],inactive
same,Potency,[4],inactive
same,Potency,[7],inactive
same,Potency,[5],inactive
same,Potency,[6],inactive
same,Potency,[2],inactive
CC(N)Cc1ccc2c(c1)OCO2 (stereo unspecified),Potency,[1],inactive
same,Potency,[8],inactive
CCC1(c2ccccc2)C(=O)NC(=O)N(C)C1=O (stereo unspecified),Potency,[8],inactive
CN1CC[C@@]23CCCC[C@@H]2[C@@H]1Cc1ccc(O)cc13,Potency,[1],inactive
same,Potency,[7],inactive
same,Potency,[5],26.6 µM (active)
same,Potency,[6],inactive
same,Potency,[2],inactive
O=P1(N(CCCl)CCCl)NC(OO)CCO1 (stereo unspecified),Potency,[2],inactive
Cc1nnc2n1-c1sc(Br)cc1C(c1ccccc1Cl)=NC2,Potency,[4],8.49 µM (active)
same,Potency,[7],inactive
same,Potency,[5],inactive
same,Potency,[6],inactive
CCCCNC(C)(C)[P+](=O)O,Potency,[1],inactive
same,Potency,[4],inactive
same,Potency,[7],inactive
same,Potency,[5],inactive
same,Potency,[6],inactive
same,Potency,[2],inactive
